Screens: PubChem BioAssay, several laboratories
MEX-5 binding = C. elegans MEX-5 TCR-2 RNA binding activity. Q9XUB2. MEX-5/FITC-TCR2 RNA binding, fluorescence polarization; active compounds read low. activity score (negative = inhibition of binding), % at 10 µM. 300,000 tested, 0.38% active. AID 1832;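 active = inhibition past about -25% in most replicates, and total fluorescence under double the plate's negative control median, limit read from the data; inconclusive = replicates evenly split on the limit, or fluorescence at least double controls; inactive = too little inhibition in most replicates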;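 also: 0% = DMSO and -100% = 5 µM competing unlabeled TCR2 RNA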
GLD-1 RNA inh = GLD-1-TGE RNA interaction inhibition (C. elegans); inhibition, % at 5.96 µM; 320,000 tested, 0.44% active; Q17339; purified GLD-1 + fluorescein TGE RNA, fluorescence polarization;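 active = percent inhibition above a per-plate cutoff, the plate mean of test compounds plus 3 SD, cut at about 30% in these data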;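 also: 0% = DMSO wells with GLD-1 and probe and 100% = wells lacking GLD-1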
MCL1 BIM primary = MCL1-BIM-BH3 interaction inhibition (human). GST-MCL1 / FITC-Bim-BH3 fluorescence polarization. inhibition, % at 10.9 µM. 320,000 tested, 0.68% active;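 active = inhibition above the mean inhibition of all tested compounds plus 3 SD, set per campaign, cut at about 40% in these data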;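 also: 0% = DMSO wells and 100% = unlabeled Bim-BH3 peptide control; higher means more loss of mP so more displacement of Bim peptide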
Target sequence (Q07820 whole entry, looked up): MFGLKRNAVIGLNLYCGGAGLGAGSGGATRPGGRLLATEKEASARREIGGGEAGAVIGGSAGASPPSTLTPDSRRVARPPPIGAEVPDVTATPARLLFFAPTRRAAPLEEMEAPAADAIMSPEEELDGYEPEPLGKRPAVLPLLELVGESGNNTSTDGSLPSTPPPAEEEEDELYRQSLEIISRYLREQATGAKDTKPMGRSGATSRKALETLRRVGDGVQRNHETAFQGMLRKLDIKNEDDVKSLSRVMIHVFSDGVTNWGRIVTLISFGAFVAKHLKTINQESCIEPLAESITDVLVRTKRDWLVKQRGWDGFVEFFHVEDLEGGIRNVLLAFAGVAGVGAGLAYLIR
Bcl-xL primary = inhibitors of human Bcl-xL; 320,000 tested, 0.7% active; Q07817; GST-Bcl-xL / FITC-Bim BH3 peptide fluorescence polarization; inhibition, % at 10.9 µM;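 active = inhibition above the mean of all tested compounds plus 3 SD, cutoff set per campaign, cut at about 30% in these data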;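 also: 0% = DMSO wells and 100% = unlabeled Bim-BH3 peptide competitor; inhibitors lower millipolarization by displacing the labeled peptide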
Target sequence (Q07817 whole entry, looked up): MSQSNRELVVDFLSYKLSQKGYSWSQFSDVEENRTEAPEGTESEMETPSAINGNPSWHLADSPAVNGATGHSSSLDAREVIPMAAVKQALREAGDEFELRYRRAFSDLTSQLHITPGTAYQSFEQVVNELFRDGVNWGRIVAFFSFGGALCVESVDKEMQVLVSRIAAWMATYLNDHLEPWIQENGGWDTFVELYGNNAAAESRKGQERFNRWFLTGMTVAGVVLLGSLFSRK
E coli Lon inh = E. coli protease La inhibition | inhibition, % at 7.94 µM | purified E. coli Lon protease, fluorescence polarization | 360,000 tested, 0.42% active; in the data active = inhibition above about 13%, passing the limit was not always enough;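 also: 0% = enzyme with probe and DMSO and 100% = no enzyme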
Active calls of the source: *; ? = inconclusive; . = no result shown; + = active, no number. In the library only some 1.4% were active in any assay of this set; here they are far more common.

SMILES	MEX-5 binding	GLD-1 RNA inh	MCL1 BIM primary	Bcl-xL primary	E coli Lon inh
COCCNc1nc(NCCOc2ccccc2)c2sc(-c3ccccc3)cc2n1	.	.	.	.	-1
O=C(/C=C/c1cccs1)N1CCC2(CC1)Oc1ccc(F)cc1C(=O)C21CC(c2ccc(Cl)cc2)=NO1 (stereo unspecified)	1	-4	-4	31*	12
CCCn1c(/C=C/c2ccccc2)nc2ccccc21	-3	-4	0	2	2
CCCOc1ccc(N2C(=O)CC(NCCc3ccc(S(N)(=O)=O)cc3)C2=O)cc1 (stereo unspecified)	3	2	-1	0	2
COc1cc2c(cc1OC)C(c1ccc(-c3ccc(Cl)c(Cl)c3)o1)=NCC2	-35*	3	-2	3	-13
CCN1C(=O)/C(=C2/Sc3ccccc3N2CC)SC1=S	-18	6	6	-1	-2
COCCNC(=O)CSc1ccc(-c2nc3ccccc3[nH]2)cn1	-1	1	-8	61*	1
O=C(O)C1OC(Oc2cc3oc(-c4ccccc4)cc(=O)c3c(O)c2O)C(O)C(O)C1O (stereo unspecified)	-60*	12	13	10	9
COc1ccc2nc3ccccc3nc2c1NC(=O)c1ccc(Br)cc1	?	-6	42*	39*	-6
Nc1nc(-c2ccccc2)c(CCCOc2ccc(NC(=O)CBr)cc2)c(=O)[nH]1	.	.	.	.	-9
CCn1nc(NC(=O)CC(C)C)c2cc3cccc(C)c3nc21	0	7	1	137*	-3
CCN1CCc2c(C#N)c(N3CCCCC3)nc(NCc3ccccc3)c2C1	-1	14	16	22	8
COc1cc(NC(=O)N2CCc3nc(Nc4cc(Cl)cc(Cl)c4)ncc3C2)cc(OC)c1OC	.	.	.	.	-3
CN1CCc2c(sc3c2C(=O)NC(c2ccccc2)N3)C1 (stereo unspecified)	-10	5	34	41*	-64
C=CCOc1ccccc1CNc1cccc(F)c1	0	1	0	-1	-8
COc1ccc(C(=O)Nc2nc(-c3ccc([N+](=O)[O-])cc3)c(-c3ccccc3)s2)cc1	-162*	0	4	-1	-3
CCCCN1C=CC(=C2C(=O)c3ccccc3C2=O)C=C1	-38*	7	-2	1	-3
COc1ccc(N2CCN(C(=O)CCCCCn3c(=S)[nH]c4ccc(N5CCOCC5)cc4c3=O)CC2)cc1	.	.	.	.	-3
CC(C)CC(N)c1csc(Nc2cc(Oc3ccccc3)ncn2)n1 (stereo unspecified)	.	.	.	.	2
O=C(NNC(=O)c1ccccc1[N+](=O)[O-])c1cnccn1	-65*	5	2	0	-1
O=C(COc1ccccc1[N+](=O)[O-])OCC(=O)c1ccc(Br)s1	.	-7	.	.	-4
OCCCc1nc2n(n1)C(c1cccs1)C=C(c1ccccc1)N2 (stereo unspecified)	?	154*	+	177*	.
Nc1ccc(N(CCO)CCO)cc1	-28*	22	43*	42*	9
Cc1ccc(OC(=O)N(C)C[C@H]2OCc3cn(nn3)CCCC(=O)N([C@H](C)CO)C[C@@H]2C)cc1	.	.	.	.	0
O=C(N/N=C/c1cc(Br)cc(Br)c1O)c1ccncc1	-4	31*	45*	33*	.
SMILES	MEX-5 binding	GLD-1 RNA inh	MCL1 BIM primary	Bcl-xL primary	E coli Lon inh
N#C[C@@H]1[C@@H]2C(=O)N(c3ccc4c(c3)OCCO4)C(=O)[C@@H]2C2c3ccccc3C=CN21 (stereo partly specified)	-4	31*	30	34*	.
CN1/C(=C\C=C(/C#N)C(=O)Nc2ccccc2F)C(C)(C)c2ccccc21	-39*	-55	-67	-45	-74
COc1ccc(C(=O)Nc2nnc(CC(=O)N/N=C/c3ccc(O)cc3O)s2)cc1	?	43*	4	4	-68
CC1(c2nc3ccccc3[nH]2)CCC(=O)N1Cc1ccc(F)cc1 (stereo unspecified)	.	.	.	.	3
Cc1nnc(SCC(=O)NC2CCCCCC2)n1C(C)C	2	5	-3	-2	2
Oc1ccc(-c2cn3ccccc3n2)cc1O	-28*	10	30	21	3
Cn1ncc(N)c1C(=O)Nc1cccc(C(F)(F)F)c1	-2	4	7	41*	9
O=C(O)c1cc(-c2ccc(/C=c3\sc4nc5ccc(Br)cc5n4c3=O)o2)ccc1Cl	-29*	-52	-8	-27	.
Cc1ccc2c(c1)c1c(n2CC(O)CN2CCCCCC2)CCCC1 (stereo unspecified)	-8	-2	6	5	4
Cc1nn(C)c(C)c1CN(C)C(=O)C1c2ccccc2Oc2ccccc21	-47*	30	37	31*	7
Cc1cc2ncn(/N=C/c3ccc([N+](=O)[O-])s3)c2cc1C	-1	-1	-42	-18	-10
O=C(NCCc1ccccc1)c1cccc2c(-c3cccnc3)coc12	.	.	.	.	-1
Cc1ccc(S(=O)(=O)/C(C#N)=C/c2c(N3CCN(C)CC3)nc3c(C)cccn3c2=O)cc1	0	6	29	40*	-2
CCCCCc1c(CC)ncn1CCc1ccccc1OC	.	.	.	.	-7
O=C(NC1CCN(Cc2ccccc2)CC1)c1[nH]c(C(F)(F)F)nc1-c1ccccc1	.	.	.	.	-3
CCOc1cc(/C=C(\C#N)c2nc3ccccc3[nH]2)ccc1OC(C)C(=O)O (stereo unspecified)	-30*	-8	1	6	-29
COc1ccc2c3c(cccc13)OCC2=O	-3	16	30	31*	2
Cc1ccsc1C(=O)N1CCC1(C)C(=O)NCC(C)(C)C (stereo unspecified)	.	.	.	.	-1
NC(Cc1ccc(C(F)(F)F)cc1)c1csc(Nc2cc(NCc3ccco3)ncn2)n1 (stereo unspecified)	.	.	.	.	2
CC(=O)NC(c1cccc(F)c1)c1nc(-c2csc3ccccc23)cs1 (stereo unspecified)	.	.	.	.	2
CCCNC(=O)C[C@@H]1C[C@@H]2c3cc(NS(=O)(=O)c4ccc(OC)cc4)ccc3O[C@@H]2[C@@H](CO)O1	.	.	.	.	-9
O=C(O)CCCN1C(=O)/C(=C\c2ccco2)SC1=S	-12	.	.	.	-4
CC(c1nccs1)N(C)c1nc2nonc2nc1NC1CC1 (stereo unspecified)	-8	28	37	33*	10
Cc1cc(C(=O)CSc2n[nH]c(N)n2)c(C)n1C1CC1	1	-3	13	3	11
CCCCn1nnnc1C1(C)CCC(=O)N1C1CC1 (stereo unspecified)	.	.	.	.	-3
